Only some compounds are listed: those with a hit (about 4.1% of all), similar ones and a draw of the others.
ssDAF-12 act: S. stercoralis DAF-12 nuclear receptor activators, primary screen, cell-based, luminescence, HEK293, GRIP1 co-expression, lit1-tk-luc. HEK293 ssDAF-12/GRIP1 lit1-tk-luc reporter; % of 3 µM dafachronic acid response. Nuclear hormone receptor DAF-12 (Strongyloides stercoralis). 370,000 tested, 1% active. activation, % at 6.8 µM;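 active means activation above the mean over all tested compounds plus 3 SD, cut at about 0.9% in these data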;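 further: 0% = DMSO-only wells and 100% = 3 µM delta7-dafachronic acid wells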
hgDAF-12 ag: H. glycines DAF-12 receptor agonists, primary screen, cell-based, luminescence, HEK293, GAL4 fusion, UAS-luciferase; Nuclear hormone receptor DAF-12 (Heterodera glycines), GAL4 fusion; HEK293 GAL4-hgDAF12 UAS-luciferase reporter, agonist luminescence; normalized to butyrate control; activation, % at 6.8 µM; 370,000 tested, 1.8% active; AID 687014, 2013;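 active means activation above a cutoff set at the mean of all screened compounds plus 3 SD, cut at about 10% in these data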;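 further: 0% = DMSO wells and 100% = sodium butyrate wells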
hcDAF12 agonist: H. contortus DAF-12 nuclear receptor activators, primary screen, cell-based, luminescence, HEK293, lit1-tk-luc reporter; AID 652067, 2013; activation, % at 6.8 µM; 370,000 tested, 1.4% active; HEK293 hcDAF-12 lit1-tk-luc reporter; 0% DMSO, 100% Δ7-dafachronic acid;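 active means activation above the mean of all tested compounds plus 3 SD, cut at about 5.5% in these data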;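 further: 100% = response to 3 µM Δ7-dafachronic acid high control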
DAX1 inh-1: DAX1 (NR0B1) inhibitors on StAR promoter, primary screen, cell-based, luminescence, SF-1 (NR5A1), full-length DAX-1. HEK293T StAR-luciferase reporter, SF-1/DAX-1 repression relief. inhibition, % at 6.8 µM. 370,000 tested, 1.1% active. AID 652010, 2013;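 active means inhibition above the mean over all tested compounds plus 3 SD, cut at about 3.6% in these data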;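 further: 0% = DAX-1 cells with DMSO and 100% = cells lacking DAX-1 with DMSO; higher inhibition means more luminescence from relief of DAX-1 repression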
DAX1 inh-2: DAX1 (NR0B1) inhibitors, primary screen, cell-based, HEK293, Gal4-DAX1, luciferase luminescence; inhibition, % at 6.75 µM; HEK293 Gal4-DAX1 luciferase reporter; 340,000 tested, 0.99% active; Nuclear receptor subfamily 0 group B member 1 (Homo sapiens), P51843;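 active means inhibition above the mean over all tested compounds plus 3 SD, cut at about 4.2% in these data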;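 further: 0% = DAX1-transfected cells with DMSO and 100% = empty-vector control cells with DMSO; inhibition shows as a rise in luminescence from relieved DAX1 repression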
Target sequence (P51843 207-470 limits assumed): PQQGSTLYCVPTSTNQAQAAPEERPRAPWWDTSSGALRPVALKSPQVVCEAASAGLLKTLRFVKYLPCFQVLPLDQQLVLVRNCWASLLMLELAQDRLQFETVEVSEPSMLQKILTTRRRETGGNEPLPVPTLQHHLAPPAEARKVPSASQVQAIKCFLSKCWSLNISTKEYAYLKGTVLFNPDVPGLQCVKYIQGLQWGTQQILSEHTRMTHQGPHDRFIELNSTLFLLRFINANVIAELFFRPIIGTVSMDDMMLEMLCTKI
* = called active by the depositor; / = not tested or not shown.

SMILES	ssDAF-12 act	hgDAF-12 ag	hcDAF12 agonist	DAX1 inh-1	DAX1 inh-2
COC(=O)C(C)Oc1ccc2cc(-c3ccccc3)c(=O)oc2c1 (centres undefined)	-0.8	0.4	1.0	-0.1	0.3
COc1cc(OC)cc(C(=O)Nc2sc3c(c2C(N)=O)CCC3)c1	1.1*	6.8	0.9	0.4	1.3
COc1ccc(C(=O)COC(=O)c2cccs2)cc1	0.2	11.3*	1.7	3.7*	1.7
CC(C)CC(OC(=O)c1ccc(Cl)nc1)C(=O)NC1CCCC1 (centres undefined)	1.1*	-0.7	1.0	-0.3	0.2
CC(=O)Nc1cc(C)nn1-c1nc2ccccc2s1	0.2	6.4	4.4	-0.8	-0.3
COc1ccc(NC2=Nc3ccccc3CC2)cc1	-0.2	10.6*	2.8	3.1	2.2
Brc1c(CSc2nc3ccccc3o2)nc2ncccn12	-0.6	6.4	0.1	1.5	0.1
CCOC(=O)[C@@]12CN(C(=O)OC(C)(C)C)CC=C1N(Cc1ccc(OC)cc1)C(=O)[C@H]2CC(=O)N1CCCCC1	-1.3	-2.6	-2.7	0.0	/
CCN(CC)CCn1c2c(c(SCC(=O)Nc3ccc(F)c(F)c3)nc1=O)CCC2	-1.2	-2.6	-0.2	0.0	-0.7
Cn1c(=O)n(C)c2cc(NC(=O)CSc3nc4ccccc4c(=O)[nH]3)ccc21	-1.3	-0.2	1.5	0.0	4.7*
Cc1oc(-c2ccc(Cl)cc2)nc1CS(=O)CC(=O)NCc1ccco1 (centres undefined)	-0.9	10.8*	-1.5	-0.4	0.1
O=C(Nc1nc(-c2ccncc2)cs1)c1ccco1	-0.5	4.5	1.0	0.7	0.9
CN(C)/N=C/C=C1\CCC/C(=C/c2cccs2)C1=O	-0.2	12.1*	1.4	1.4	4.4*
O=C(NCc1ccccc1)[C@@H]1CCCN1C(=O)[C@H]1CCCN1C(=O)c1ccc(Cl)c(Cl)c1	-1.0	-0.6	-0.6	-0.2	/
O=C(C[C@@H]1C/C=C\CCCC(=O)OC[C@@H]2CCCN2C1=O)N[C@@H](CO)Cc1ccccc1	-0.8	1.6	-0.7	-0.5	0.6
FC(F)(F)c1ccccc1Cc1c(-c2ccccc2)nc2ccc(Cl)cn12	-0.1	6.1	2.2	0.8	/
c1ccc(OCCOc2ncnc3ccccc23)cc1	-0.7	11.1*	0.5	1.4	0.3
COc1ccc(OC)c(C(=O)N/N=C/c2ccccn2)c1	-1.0	8.4	1.1	0.0	4.6*
Cc1nn(-c2ccccc2)c(C)c1/C=N/NC(=O)CSc1nnc(SCc2cccc3ccccc23)s1	-0.8	-1.0	-0.4	-0.2	0.6
O=C(N/N=C/c1c[nH]c2ccc(Br)cc12)c1ccncc1	-1.6	-1.5	0.5	-0.5	-1.4
CCOc1ccc(NC(=O)CN2CCCN(c3ccc(OC)cc3)CC2)cc1	-1.1	-1.2	-2.6	-1.5	/
Nc1nc2ccccc2n1/N=C/c1ccc(Br)cc1	-0.5	12.0*	3.3	2.5	1.5
COc1ccc(-c2ccc(SCC(=O)NC3CCCCC3)nn2)cc1	-0.7	2.9	-0.7	0.2	0.7
CC(C)CC(O)(CC(C)C)c1cn(C(=O)N(c2ccccc2)c2ccccc2)nn1	-0.7	-2.5	0.1	/	/
Cc1ccccc1NC(=O)N1CCCC(c2nc(-c3ccc(F)cc3)no2)C1 (centres undefined)	-1.6	3.4	-1.0	0.6	-0.2
SMILES	ssDAF-12 act	hgDAF-12 ag	hcDAF12 agonist	DAX1 inh-1	DAX1 inh-2
Cc1ccc(C)c(N(C)C(=O)COc2cc(=O)n(C)c3ccccc23)c1	-0.8	-2.7	-2.0	1.0	4.8*
C[C@@H](CSc1ccccc1)CN1CC[C@H](NC(=O)OCc2ccccc2)CCC1=O	-1.3	-2.4	-2.0	-0.5	1.6
Cc1ccc(-c2cc(C(=O)NN=Cc3sccc3C)[nH]n2)cc1C	-1.5	0.2	4.0	0.2	/
c1cncc(CNc2cccc(-c3nc4ccccc4[nH]3)c2)c1	-1.4	10.7*	3.8	1.0	-0.7
O=C1CSC(c2cccnc2)N1CC1CC1 (centres undefined)	-0.2	1.4	0.2	-0.6	4.8*
Cc1[nH]c2ccccc2c1CC(=O)Nc1ccc(Nc2ccncc2)cc1	2.1*	3.0	4.7	-1.6	/
CCOC(=O)c1nc(-c2ccccc2)oc1N1CCOCC1	-1.5	4.1	-1.2	-0.1	0.8
CCNc1nc(-c2ccc(Cl)cc2)cs1	-0.2	11.7*	2.4	1.2	1.2
COc1ccc(C(C)=O)cc1COC(=O)Cc1n[nH]c(=O)c2ccccc12	-0.9	0.8	0.0	1.5	5.3*
COc1ccc(NC(=O)Nc2ccc(Br)c(C)c2)cc1	-1.8	2.1	-1.2	1.4	4.9*
COC(=O)/C=C/c1sc2nc(C)cc(C)c2c1N=CN(C)C	0.5	7.4	5.6*	-0.7	/
Cc1cc(C(=O)Nc2sc3c(c2C#N)CCCC3)no1	-0.5	11.6*	4.6	3.5	2.6
COc1ccc(NC(=O)N2CCC(N(C)CCC(C)C)CC2)cc1OC	-0.5	5.3	-3.3	-0.5	/
CN(CC(O)COCc1cccs1)C1CCCCC1 (centres undefined)	-0.9	12.3*	-1.3	-0.4	3.2
Fc1ccc(-c2n[nH]c(=S)n2N=Cc2ccc(OCc3ccccc3)cc2)cc1	-1.3	4.0	-0.7	-0.1	/
Cc1nc2cc(-c3cccc(F)c3)nn2c(N2CCN(C(=O)c3ccco3)CC2)c1C	0.7	3.7	5.8*	0.1	-0.1
Cc1c(Cl)cccc1S(=O)(=O)Nc1ccnn1C	-1.4	1.9	-1.2	0.2	4.3*
c1ccc(-c2nc3ccccc3nc2-c2ccc(CN3CCC4(CC3)CNc3ccccc34)cc2)cc1	-0.5	0.6	-0.4	-0.1	/
CC(C)C[C@@H]1COc2cc(Br)ccc2S(=O)(=O)N1Cc1cn(CCC2OCCO2)nn1	-1.2	0.4	-0.8	-0.5	/
O=C1CN(CC(=O)NC2CCCc3ccccc32)CCN1 (centres undefined)	-1.1	-0.2	-0.7	-0.2	2.4
CN(c1cccnc1)c1ccc(NC(=O)Cc2c[nH]c3ccccc23)cc1Br	1.5*	6.3	6.5*	0.2	/
Cc1ccc2nc3ccc(N4CCCC4)nn3c(=O)c2c1	-0.7	8.0	0.2	1.2	0.3
Cc1cccc(C(=O)OCC(=O)c2ccc3c(c2)OCO3)c1O	-0.2	8.7	2.6	3.9*	1.9
